Type in all cases: functional
Assay [1] concerns Plasmodium falciparum. In words: GSK_TCMDC: Inhibition of Plasmodium falciparum 3D7 in whole red blood cells, using parasite LDH activity as an index of growth. Test compounds present at 2uM.
Assay [2] deals with Plasmodium falciparum. The assay can be described thus: GSK_TCMDC: Inhibition of Plasmodium falciparum Dd2 in whole red blood cells, using parasite LDH activity as an index of growth. Test compounds present at 2uM.
In the next assay the test system is HepG2. In words: GSK_TCMDC: Percent inhibition of human HepG2 cell line. Test compounds present at 10uM.

As for `O=C(/C=C/c1ccc(Cl)c(Cl)c1)NCCCN1CCC(c2c[nH]c3ccccc23)CC1`, the figures for the Inhibition in the assay on Plasmodium falciparum [1], in the assay on Plasmodium falciparum [2] and in the assay with HepG2 were 90%, 5% and 48%, respectively.

In the case of `CC(C)CNCc1cccc(-c2cccc(CNCCCN3CCN(C)CC3)c2)c1.O=C(O)C(F)(F)F`, the Inhibition in the assay on Plasmodium falciparum [1] came to 88%; in the assay on Plasmodium falciparum [2] it was 7%; in the assay on HepG2, 5%.

Regarding `CCNC1=NC2=C(CC(C(C)(C)C)CC2)C2(CCC(C(C)(C)C)CC2)S1.Cl` (stereo not drawn), the Inhibition in the assay with Plasmodium falciparum [1] is given as 99%; in the assay on Plasmodium falciparum [2] it was 99%; with HepG2, 40%.

Consider `CCCCCCCc1[nH]c2ccccc2c(=O)c1C`, for which the Inhibition in the assay on Plasmodium falciparum [1] is reported as 97%; in the assay with Plasmodium falciparum [2], 96%; in the assay on HepG2, 48%.

Consider `O=C(c1cc2ccccc2o1)N1CCc2cc3nccc(N4CCN5CCC[C@H]5C4)c3cc21`, for which the Inhibition with Plasmodium falciparum [1] is given as 99%; in the assay on Plasmodium falciparum [2] it was 100%; in the assay with HepG2, 62%.

In the case of `CCn1c2ccccc2c2cc(Cc3cnc(N)nc3N)ccc21.Cl`, the Inhibition turned out to be 94% in the assay on Plasmodium falciparum [1], 0% in the assay on Plasmodium falciparum [2] and 28% with HepG2.

`CCc1cn2c3c(cc(C(=O)N[C@@H](Cc4cccc(F)c4)[C@H](O)CNC4CCOCC4)cc13)N(C)S(=O)(=O)CC2.O=CO`: the values for the Inhibition in the assay on Plasmodium falciparum [1], with Plasmodium falciparum [2] and with HepG2 were 97%, 97% and 0%, respectively.

For the compound `Cc1cc(SC(C)(C)C)cc2c(Cl)c(C(N)=O)cnc12`, the figures for the Inhibition in the assay with Plasmodium falciparum [1], with Plasmodium falciparum [2] and in the assay on HepG2 were 98%, 98% and 83%, respectively.

`O=C(Nc1ccc(O)c(-c2nc3ccccc3[nH]2)c1)c1ccc([N+](=O)[O-])cc1`: the results for the Inhibition in the assay on Plasmodium falciparum [1], in the assay with Plasmodium falciparum [2] and in the assay with HepG2 were 97%, 45% and 0%, respectively.

As to `CCCCCN1CCCC(NS(=O)(=O)c2ccc(C(=O)Nc3ccc(C(F)(F)F)cc3)cc2)C1.O=C(O)C(F)(F)F` (stereo not drawn), the results for the Inhibition in the assay on Plasmodium falciparum [1], with Plasmodium falciparum [2] and in the assay on HepG2 were 98%, 20% and 41%, respectively.

With `CCOc1ccc(CCC(=O)O)cc1OCC`, the values for the Inhibition in the assay with Plasmodium falciparum [1], in the assay on Plasmodium falciparum [2] and in the assay on HepG2 were 94%, 0% and 60%, respectively.

In the case of `Cc1[nH]c2c(C)cccc2c1C1CCN(CCC2CCN(C(=O)/C=C/c3ccc(Cl)c(Cl)c3)CC2)CC1`, the Inhibition is on record as 100% with Plasmodium falciparum [1], 79% in the assay with Plasmodium falciparum [2] and 67% with HepG2.

As for `Cc1cc(-c2ccc3c(c2)CCN(CCC2CCC(NC(=O)/C=C/c4cccc(F)c4)CC2)CC3)on1.Cl` (stereo not drawn), the Inhibition in the assay with Plasmodium falciparum [1] amounted to 95%; in the assay on Plasmodium falciparum [2], 19%; in the assay on HepG2 it was 23%.

Take `Clc1ccc(Nc2nc(-c3ccccn3)cs2)nc1`: the results for the Inhibition in the assay on Plasmodium falciparum [1], with Plasmodium falciparum [2] and with HepG2 were 95%, 90% and 36%, respectively.

Regarding `COC(=O)C(Cc1ccccc1)NC(=O)NC1CCN(c2ccnc(Nc3ccc(F)cc3)n2)C1` (stereo not drawn), the Inhibition in the assay on Plasmodium falciparum [1] amounted to 90%; in the assay on Plasmodium falciparum [2] it was 14%; in the assay with HepG2, 0%.

In the case of `CCC(CO)NCC(O)Cn1c2ccc(Cl)cc2c2cc(Cl)ccc21` (stereo not drawn), the Inhibition in the assay with Plasmodium falciparum [1] was found to be 96%; with Plasmodium falciparum [2], 88%; in the assay with HepG2 it was 11%.

On to `CC(C)CCN1CCC(Oc2ccc(NC(=O)c3ccco3)cc2Cl)CC1.O=C(O)C(F)(F)F`, for which the Inhibition came to 95% in the assay on Plasmodium falciparum [1], 93% in the assay with Plasmodium falciparum [2] and 1% in the assay on HepG2.

With `CC(C)Cc1ccc(N2CCN(CCCCNC(=O)c3ccc(NC(=O)c4cc(C(F)(F)F)cc(C(F)(F)F)c4)cc3)CC2)cc1`, the Inhibition worked out at 100% in the assay on Plasmodium falciparum [1], 100% with Plasmodium falciparum [2] and 15% in the assay with HepG2.

Take `CCC(C)CN1C(=O)C(c2ccccc2)(c2ccccc2)N=C1N.O=CO` (stereo not drawn): the Inhibition in the assay on Plasmodium falciparum [1] came to 98%; with Plasmodium falciparum [2], 79%; with HepG2 it was 11%.

Turning to `CC1(C)N=C(N)N=C(N)N1c1cc(Cl)c(Cl)cc1Cl.Cl`, the Inhibition with Plasmodium falciparum [1] is given as 95%; in the assay on Plasmodium falciparum [2] it was 0%; in the assay on HepG2 it was 11%.

In the case of `Cc1cccc2nc(-c3cccc(-c4ccc(NC(=O)NCc5cccc(F)c5)cc4)c3)[nH]c12`, the Inhibition is recorded as 100% in the assay on Plasmodium falciparum [1], 83% with Plasmodium falciparum [2] and 40% with HepG2.

`CCN(CC)CCCCNc1cc(-c2[nH]c(-c3c(Cl)cccc3Cl)nc2-c2ccc3cc(OC)ccc3c2)ccn1.O=C(O)C(F)(F)F`: the results for the Inhibition with Plasmodium falciparum [1], in the assay on Plasmodium falciparum [2] and in the assay with HepG2 were 95%, 93% and 23%, respectively.

For the compound `N#Cc1ccccc1C1CCN(C2CCC(Nc3cc(-c4cccnc4)ccn3)CC2)CC1` (stereo not drawn), the Inhibition with Plasmodium falciparum [1] came out at 100%; in the assay with Plasmodium falciparum [2], 78%; in the assay with HepG2 it was 38%.

As to `O=C(Nc1ccc(S(=O)(=O)N2CCOCC2)cc1)c1cc(-c2cc(Cl)ccc2O)n[nH]1`, the results for the Inhibition in the assay on Plasmodium falciparum [1], in the assay on Plasmodium falciparum [2] and with HepG2 were 96%, 59% and 40%, respectively.

For the compound `COc1ccc2c(OC)ccc(CNCCCCCCNCc3ccc(OC)c4ccc(OC)cc34)c2c1.CS(=O)(=O)O`, the Inhibition was 100% in the assay on Plasmodium falciparum [1], 98% with Plasmodium falciparum [2] and 100% in the assay on HepG2.

For `CC(C)(C)c1ccc2[nH]c(-c3ccc(C(=O)NCCCc4ccccc4)cc3)nc2c1`, the Inhibition in the assay on Plasmodium falciparum [1] worked out at 95%; in the assay with Plasmodium falciparum [2] it was 14%; in the assay on HepG2, 11%.

`Br.N=c1n(CCN2CCCCC2)c2ccccc2n1CC(=O)c1cccc([N+](=O)[O-])c1`: the Inhibition came to 94% in the assay with Plasmodium falciparum [1], 0% with Plasmodium falciparum [2] and 10% with HepG2.

For the compound `O=C(NCc1ccco1)c1ccc(S(=O)(=O)c2ccc(Cl)cc2)cc1`, the Inhibition with Plasmodium falciparum [1] was 97%; with Plasmodium falciparum [2], 95%; in the assay with HepG2, 6%.

For `CCCCN(CCCC)/C(=N/C(=N)NCc1ccc(Cl)c(Cl)c1)NCCCCCCN/C(=N\C(=N)NCc1ccc(Cl)c(Cl)c1)N(CCCC)CCCC`, the figures for the Inhibition in the assay on Plasmodium falciparum [1], in the assay on Plasmodium falciparum [2] and in the assay on HepG2 were 100%, 96% and 9%, respectively.

As to `CS(=O)(=O)c1ccc(CCNCc2ccc(-c3ccc(CNC4CCN(Cc5ccccc5)CC4)cc3)nc2)cc1.O=C(O)C(F)(F)F`, the Inhibition with Plasmodium falciparum [1] is reported as 100%; with Plasmodium falciparum [2], 100%; in the assay on HepG2 it was 32%.

For `CC(C)CNCc1cccc(-c2ccc(CNc3ccc4ncccc4c3)cc2)c1.O=C(O)C(F)(F)F`, the Inhibition with Plasmodium falciparum [1] was determined as 94%; with Plasmodium falciparum [2] it was 32%; with HepG2, 13%.

As a reminder, the Inhibition is the drop in the measured response relative to a control, in per cent. A high value points to strong suppression.
